Among the data in PubChem BioAssay (EPA / NIEHS) are outcome and AC50 values, retold here.

“And” between values parts separate entries of the source, which are not always exact repeats. Equal entries are not always repeated. Records with an inconclusive call do not appear. Some compounds were tested as several samples or in several runs, with calls that do not always agree. The source made the active and inactive calls. The calls were made as follows, unless noted: active = hit-call score of the fitted dose curve at least 0.9, where 1 is the maximum; inconclusive = response in the unintended direction; inactive = score below 0.9.

Experiment [1] addresses Agonist Androgen Response Element (ARE), AR (gene 367) (UniProt P10275). Description: OT_AR_ARELUC_AG_1440: Odyssey Thera (OT) 24-hour CHO-K1 Luciferase Assay for Agonist Androgen Response Element (ARE) (AID 2283379). The method in brief: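 Luminescence increase above DMSO, read after a 24 h compound treatment of CHO-K1 cells expressing an androgen response element luciferase reporter, gives the single primary endpoint; concentration-response fitting used the positive direction.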

The target of experiment [2] is Estrogen receptor beta (Homo sapiens) (UniProt Q92731). The experiment is described as follows: OT_ER_ERbERb_1440: Odyssey Thera (OT) 24-hour HEK293T Protein-Complementation Assay for Estrogen Receptor-beta/-beta Homodimer (AID 2283380).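 Also: fluorescence gain from ER beta LBD homodimer complementation read by laser scanning cytometry; scored as signal increase over DMSO baseline for both agonists and antagonists.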 The gist of the method:
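HEK293T cells stably expressing human ER-beta LBD (aa 310-547) PCA homodimer pair, dosed 24 h; formaldehyde-fixed, Draq5-stained. Readout: increase in nuclear (agonist) or nuclear plus cytoplasmic (antagonist) fluorescence intensity versus DMSO, gain-of-signal fitting.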

Experiment [3] concerns the target Retinoic acid receptor RXR-alpha (Homo sapiens) (UniProt P19793). Description: OT_NURR1_NURR1RXRa_0480: Odyssey Thera (OT) 8-hour HEK293T Protein Complementation Assay for Nurr1/retinoid X receptor (RXR) (AID 2283385). The method in brief: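 Interaction of bait and prey reconstitutes a functional reporter, whose fluorescence was measured in HEK293T cells dosed with compound for 8 hours. Signal gain relative to DMSO defined the single endpoint.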

The target is the same in experiment [4]. Description: OT_NURR1_NURR1RXRa_1440: Odyssey Thera (OT) 24-hour HEK293T Protein Complementation Assay for Nurr1/retinoid X receptor (RXR) (AID 2283386). The gist of the method: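 Steps: fragment-tagged Nurr1 and RXRα expressed in HEK293T; compounds added; after 24 h, complemented reporter quantified by fluorescence intensity; signal increase over DMSO fitted as the single endpoint.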

In experiment [5] the target is Estrogen receptor (Homo sapiens) (UniProt P03372). The experiment is described as follows: OT_ERa_GFPERaERE_0480: Odyssey Thera (OT) 8-hour HeLa Transcription Induction Assay for Estrogen Receptor (AID 2283381; active = hit-call score of the fitted dose curve at least 0.9, where 1 is the maximum; inactive = score below 0.9). The gist of the method:
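Human cervical HeLa cells were treated for 8 hours, after which ERE-driven GFP induction was measured by fluorescence microscopy; increases over DMSO baseline defined activity.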

The target is the same in experiment [6]. Description: OT_ERa_GFPERaERE_0120: Odyssey Thera (OT) 2-hour HeLa Transcription Induction Assay for Estrogen Receptor (AID 2283382). The gist of the method: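 Cells (human cervical HeLa) receive compound, incubate 2 hours, then are imaged for fluorescent reporter induction. Images are quantified by high content analysis, and activity is fitted as gain of signal against DMSO.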

The target in experiment [7] is Bile acid receptor (Homo sapiens) (UniProt Q96RI1). Description: OT_FXR_FXRSRC1_0480: Odyssey Thera (OT) 8-hour HEK293T Protein-Complementation Assay for Farnesoid X receptor/SRC-1 Co-activator (AID 2283383). The gist of the method: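 PCA, HEK293T, 8 h compound exposure; FXR–SRC-1 binding reconstitutes split reporter; fluorescence intensity; positive-direction fit vs DMSO.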
Bile acid receptor (Homo sapiens), sequence (Q96RI1 whole entry, looked up): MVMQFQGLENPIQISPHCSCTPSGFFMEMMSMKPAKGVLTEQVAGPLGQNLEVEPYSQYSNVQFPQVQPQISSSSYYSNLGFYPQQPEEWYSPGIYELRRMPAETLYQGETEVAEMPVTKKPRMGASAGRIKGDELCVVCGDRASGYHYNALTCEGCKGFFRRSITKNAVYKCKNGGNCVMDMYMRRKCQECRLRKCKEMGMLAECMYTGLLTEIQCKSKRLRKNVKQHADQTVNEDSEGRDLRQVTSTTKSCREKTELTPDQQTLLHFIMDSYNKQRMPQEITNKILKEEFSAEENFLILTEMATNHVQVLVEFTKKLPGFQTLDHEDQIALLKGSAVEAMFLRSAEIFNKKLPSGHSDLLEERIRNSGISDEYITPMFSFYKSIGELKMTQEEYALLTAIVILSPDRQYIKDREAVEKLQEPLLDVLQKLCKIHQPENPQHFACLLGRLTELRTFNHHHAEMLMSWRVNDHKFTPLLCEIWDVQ

For experiment [8] the target is unchanged. The experiment is described as follows: OT_FXR_FXRSRC1_1440: Odyssey Thera (OT) 24-hour HEK293T Protein-Complementation Assay for Farnesoid X receptor/SRC-1 Co-activator (AID 2283384). The gist of the method:
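Measures ligand-driven FXR–SRC-1 co-activator recruitment in HEK293T via fragment complementation, fluorescence intensity at 24 h. DMSO served as negative control and baseline for gain-of-signal fitting.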

For experiment [9], the target named is Peroxisome proliferator-activated receptor gamma (Homo sapiens) (UniProt P37231). The experiment is described as follows: OT_PPARg_PPARgSRC1_0480: Odyssey Thera (OT) 8-hour Protein-Complementation Assay for Peroxisome Proliferator-activated Receptor Gamma / SRC-1 Co-activator (AID 2283387).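 Also: nuclear to cytoplasmic split Venus YFP fluorescence ratio reporting PPARg SRC-1 interaction.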 The method in brief: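 HEK293T transiently transfected with PPARg and SRC-1 fused to Venus YFP fragments, compounds 8 h at 37C. Fixed, Draq5-stained cells imaged; nuclear/cytoplasmic 488 nm fluorescence ratio over at least 350 cells per image; gain fitted versus DMSO.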
Peroxisome proliferator-activated receptor gamma (Homo sapiens), sequence (P37231 whole entry, looked up, the tested form may be a part): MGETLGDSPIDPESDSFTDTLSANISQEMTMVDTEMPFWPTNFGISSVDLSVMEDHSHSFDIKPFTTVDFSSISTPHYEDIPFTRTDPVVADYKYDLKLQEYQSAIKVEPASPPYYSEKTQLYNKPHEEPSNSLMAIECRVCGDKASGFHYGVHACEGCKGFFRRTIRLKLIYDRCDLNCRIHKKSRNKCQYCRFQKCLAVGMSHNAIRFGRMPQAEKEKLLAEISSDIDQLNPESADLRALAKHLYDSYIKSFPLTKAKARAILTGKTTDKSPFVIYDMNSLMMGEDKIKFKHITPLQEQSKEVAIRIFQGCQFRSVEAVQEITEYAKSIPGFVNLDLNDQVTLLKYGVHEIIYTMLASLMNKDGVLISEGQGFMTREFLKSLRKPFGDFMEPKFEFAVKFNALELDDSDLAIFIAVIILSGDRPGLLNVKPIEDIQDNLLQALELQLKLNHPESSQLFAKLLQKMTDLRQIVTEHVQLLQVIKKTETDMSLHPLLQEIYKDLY

Estrogen receptor (Homo sapiens), sequence (P03372 whole entry, looked up): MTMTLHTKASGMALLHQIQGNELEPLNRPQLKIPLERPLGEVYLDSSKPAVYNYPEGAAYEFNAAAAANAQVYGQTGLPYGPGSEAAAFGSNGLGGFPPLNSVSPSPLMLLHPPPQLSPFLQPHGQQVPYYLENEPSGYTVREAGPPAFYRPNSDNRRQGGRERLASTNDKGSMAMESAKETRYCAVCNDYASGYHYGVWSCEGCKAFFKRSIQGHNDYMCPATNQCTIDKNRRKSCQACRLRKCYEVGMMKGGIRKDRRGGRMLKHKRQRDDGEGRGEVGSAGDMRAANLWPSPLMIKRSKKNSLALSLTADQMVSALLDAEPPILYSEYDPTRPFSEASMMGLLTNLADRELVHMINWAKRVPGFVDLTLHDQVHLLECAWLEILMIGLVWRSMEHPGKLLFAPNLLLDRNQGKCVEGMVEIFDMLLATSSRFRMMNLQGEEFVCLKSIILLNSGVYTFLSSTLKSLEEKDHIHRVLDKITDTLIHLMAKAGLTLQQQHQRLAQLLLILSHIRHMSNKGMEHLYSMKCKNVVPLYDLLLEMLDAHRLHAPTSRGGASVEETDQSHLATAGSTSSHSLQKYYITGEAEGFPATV
Agonist Androgen Response Element (ARE), AR (gene 367), sequence (P10275 whole entry, looked up): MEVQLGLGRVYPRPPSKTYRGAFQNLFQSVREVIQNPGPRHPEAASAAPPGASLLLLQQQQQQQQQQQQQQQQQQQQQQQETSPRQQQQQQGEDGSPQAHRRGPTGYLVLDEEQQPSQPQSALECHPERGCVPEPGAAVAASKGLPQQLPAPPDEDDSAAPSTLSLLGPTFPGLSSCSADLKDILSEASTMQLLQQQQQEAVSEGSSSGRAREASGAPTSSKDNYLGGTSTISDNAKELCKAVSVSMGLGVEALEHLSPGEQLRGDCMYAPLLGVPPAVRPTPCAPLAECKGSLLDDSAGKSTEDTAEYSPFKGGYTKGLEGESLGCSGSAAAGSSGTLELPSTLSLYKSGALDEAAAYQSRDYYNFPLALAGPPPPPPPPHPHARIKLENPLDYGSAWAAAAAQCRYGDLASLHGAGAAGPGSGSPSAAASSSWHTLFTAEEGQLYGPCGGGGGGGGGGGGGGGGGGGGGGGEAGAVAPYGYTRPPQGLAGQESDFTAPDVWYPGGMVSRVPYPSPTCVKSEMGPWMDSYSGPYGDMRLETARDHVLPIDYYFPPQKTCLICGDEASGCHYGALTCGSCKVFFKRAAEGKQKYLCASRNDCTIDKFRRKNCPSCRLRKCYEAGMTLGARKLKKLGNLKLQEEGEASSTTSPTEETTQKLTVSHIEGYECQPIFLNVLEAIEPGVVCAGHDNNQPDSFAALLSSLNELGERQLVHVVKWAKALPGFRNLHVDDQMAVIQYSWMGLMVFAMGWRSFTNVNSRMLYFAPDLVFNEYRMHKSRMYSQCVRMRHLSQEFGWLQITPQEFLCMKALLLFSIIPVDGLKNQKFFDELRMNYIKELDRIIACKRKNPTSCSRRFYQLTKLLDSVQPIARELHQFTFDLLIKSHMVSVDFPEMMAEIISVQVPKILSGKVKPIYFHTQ
Estrogen receptor beta (Homo sapiens), sequence (Q92731 whole entry, looked up, the tested form may be a part): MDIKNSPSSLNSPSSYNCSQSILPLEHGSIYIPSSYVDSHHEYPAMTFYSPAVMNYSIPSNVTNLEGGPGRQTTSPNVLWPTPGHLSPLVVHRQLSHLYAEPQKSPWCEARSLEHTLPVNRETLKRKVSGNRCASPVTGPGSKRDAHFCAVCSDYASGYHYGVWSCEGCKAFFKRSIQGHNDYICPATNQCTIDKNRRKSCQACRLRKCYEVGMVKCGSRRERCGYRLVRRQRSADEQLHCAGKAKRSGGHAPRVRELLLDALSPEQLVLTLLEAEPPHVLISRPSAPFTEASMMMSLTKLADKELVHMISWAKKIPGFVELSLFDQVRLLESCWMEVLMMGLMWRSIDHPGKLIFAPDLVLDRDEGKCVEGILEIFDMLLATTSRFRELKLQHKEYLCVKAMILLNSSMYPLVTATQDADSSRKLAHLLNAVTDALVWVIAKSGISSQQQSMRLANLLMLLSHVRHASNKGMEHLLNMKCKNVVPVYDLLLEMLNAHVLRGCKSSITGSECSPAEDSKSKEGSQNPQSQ
Retinoic acid receptor RXR-alpha (Homo sapiens), sequence (P19793 whole entry, looked up): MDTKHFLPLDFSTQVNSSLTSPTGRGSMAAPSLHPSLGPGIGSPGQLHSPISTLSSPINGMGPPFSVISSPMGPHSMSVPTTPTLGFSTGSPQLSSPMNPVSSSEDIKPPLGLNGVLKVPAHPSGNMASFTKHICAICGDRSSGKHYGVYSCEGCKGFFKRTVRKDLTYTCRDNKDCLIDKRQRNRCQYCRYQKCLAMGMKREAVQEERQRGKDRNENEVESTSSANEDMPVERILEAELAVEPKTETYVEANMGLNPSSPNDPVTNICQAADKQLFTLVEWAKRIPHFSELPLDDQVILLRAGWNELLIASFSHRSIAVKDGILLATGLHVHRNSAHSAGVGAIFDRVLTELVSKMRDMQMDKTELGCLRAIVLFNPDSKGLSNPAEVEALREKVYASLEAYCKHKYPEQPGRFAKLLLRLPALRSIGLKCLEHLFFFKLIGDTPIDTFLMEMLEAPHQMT

With `CC12CC1(C)C(=O)N(c1cc(Cl)cc(Cl)c1)C2=O` (stereo unspecified), the molecule was classed as inactive in experiment [1], in experiment [2], in [3] and in experiment [4].

`COc1cc(OC)nc(NC(=O)NS(=O)(=O)c2ncccc2C(=O)N(C)C)n1`: the molecule was classed as inactive in [2], in experiment [5], in experiment [6], in experiment [3] and in experiment [4].

For the molecule `O=C(Nc1ccc2[nH]ccc2c1)c1cc2cc(F)ccc2n1Cc1cccc(F)c1`, the call in [2], in [5], in experiment [6] and in experiment [7] was inactive.

On to `C=C(C)C#N`, for which the molecule was called inactive in experiment [2], in experiment [5], in experiment [6], in experiment [7] and in experiment [4].

In the case of `COP(=O)(OC)OC`, the molecule was classed as inactive in experiment [1], in [5], in [6], in experiment [7], in experiment [8] and in [3]. In addition, the result in [4] was inactive.

Take `CNC`: the call in experiment [5], in [6] and in experiment [4] was inactive.

Consider `COc1cc(-c2ccc(N)c(OC)c2)ccc1N`, for which the molecule was called inactive in experiment [3] and in [4]. For the same molecule, the AC50 (usually the concentration at which the activity in the assay is half-maximal) in experiment [4] was 67.1 µM (active) and 41.3 µM (active) and 50 µM (active).

Regarding `Cc1ccc(N)cc1Cl`, the molecule was classed as inactive in experiment [5] and in experiment [3]. In addition, in [6], the AC50 was 0.789 µM (active).

In the case of `CC(C)(C)c1cc(O)ccc1O`, the result in [5], in [6], in experiment [7], in experiment [3] and in experiment [4] was inactive. Moreover, the concentration at half-maximal activity (AC50) is 62.2 µM (active) in experiment [8] and 69.5 µM (active) in experiment [3].

For the molecule `O=C(O)C(F)(F)C(F)(F)C(F)(F)C(F)(F)C(F)(F)C(F)(F)C(F)(F)C(F)(F)C(F)(F)C(F)(F)F`, the outcome in experiment [2], in [7], in experiment [8], in experiment [3], in experiment [4] and in experiment [9] was inactive.

In the case of `CC(=O)C=C(C)C`, the half-maximal activity concentration (AC50) in experiment [5] was 7.47 µM (active); in experiment [6] it was 22.9 µM (active). The outcome in [4] and in [9] was inactive.

In the case of `C[C@@H]1C[C@@H]([C@H](O)CC2CC(=O)NC(=O)C2)C(=O)[C@@H](C)C1`, the molecule was classed as inactive in [2] and in experiment [9].

Consider `COc1ccc(C=O)cc1`, for which the outcome in experiment [5], in experiment [6] and in experiment [3] was inactive.

Consider `CC(=O)c1cc(C(C)(C)C)cc2c1CCC2(C)C`, for which the molecule was classed as inactive in [5], in experiment [6] and in [9]. Also, the AC50 in experiment [3] is 74.2 µM (active); in experiment [4] it was 86.9 µM (active).

As for `Clc1nc(Cl)nc(Cl)n1`, the molecule was classed as inactive in [5], in experiment [6], in experiment [3] and in experiment [4].

On to `O=C(OC1CCCCC1)c1ccccc1C(=O)OC1CCCCC1`, for which the molecule was classed as inactive in [5], in experiment [6] and in experiment [9]. In addition, the AC50 in [7] is 40.1 µM (active); in experiment [8], 61.8 µM (active); in [3] it was 44.6 µM (active).

For `CCCCCCCCSC(=O)Oc1cc(Cl)nnc1-c1ccccc1`, the result in [5], in experiment [6], in experiment [3] and in experiment [9] was inactive.

As for `Cc1ccccc1N`, the call in experiment [3] and in [4] was inactive.

Turning to `CCC[CH2][Sn]([Cl])([Cl])[Cl]`, the result in experiment [5], in [6], in experiment [7], in [8] and in [3] was inactive.

Regarding `C1CCC(NC2CCCCC2)CC1`, the molecule was classed as inactive in experiment [5] and in [6].

Consider `CCCCOCCOC(C)=O`, for which the call in experiment [5], in experiment [6], in [7], in experiment [8] and in [9] was inactive.

As to `NC(=O)O`, the call in [5], in experiment [6] and in experiment [3] was inactive.

Take `O=C(O)C(Cl)(Cl)Cl`: the call in [3], in experiment [4] and in experiment [9] was inactive.

As for `O=C/C=C/c1ccccc1`, the outcome in [5], in experiment [6], in experiment [3] and in experiment [4] was inactive.

For `CN(C)N=O`, the molecule was classed as inactive in experiment [2], in [8], in experiment [3], in [4] and in experiment [9].

For the molecule `Oc1cccc2cccnc12`, the call in experiment [2], in experiment [7] and in experiment [9] was inactive.

Regarding `CCCCCCCCc1ccc(O)cc1`, the AC50 in [2] was 12.3 µM (active); in experiment [4], 57.4 µM (active). Further, the molecule was called inactive in experiment [3], in experiment [4] and in [9].

On to `O=C(NCO)NCO`, for which the molecule was called inactive in [5], in experiment [6] and in [4].

Consider `O=C(O)C(F)(F)C(F)(F)C(F)(F)C(F)(F)C(F)(F)C(F)(F)F`, for which the molecule was classed as inactive in [2], in [7], in experiment [8], in [3], in [4] and in experiment [9].

With `C=CCc1ccc(OC)cc1`, the molecule was classed as inactive in experiment [2], in experiment [3] and in experiment [4].

As to `OCC(O)CCl` (stereo unspecified), the molecule was classed as inactive in experiment [5], in experiment [6], in experiment [3], in experiment [4] and in experiment [9].

`O=C(Cc1ccccc1)c1ccccc1`: the molecule was classed as inactive in experiment [5], in [6], in [7], in [8], in experiment [3] and in experiment [4].

For `CC(C)(OO)c1ccccc1`, the AC50 in experiment [5] was 35.3 µM (active). For the same molecule, the outcome in [6] was inactive.

On to `ClC(Cl)=C(Cl)C(Cl)=C(Cl)Cl`, for which the molecule was called inactive in experiment [5], in [6], in experiment [3] and in experiment [4].
